Sampled rows, rich in hits. Any-hit rate of the full collection: about 11%.
MCF10A rereplic = induces DNA re-replication in MCF 10a normal breast cells; Potency, µM (titrated, usually from 46.1 µM), for inactives: at the top dose activity, positive = re-replication, usual class: activators; MCF 10A DNA re-replication, Hoechst nuclear intensity, 48 h; AID 624296; actives 2.9% (n = 350,000); also: potency is read from the fitted curve at half-maximal effect; % of control where 0% means no effect; nearly all actives have a fitted effect of over 50% in size
RORg inh = blocks mouse ROR gamma transcriptional activity. Potency, µM (series often up to 53.6 µM), for inactives: at the top dose activity change, negative = inhibition, most hits filed as inhibitors. AID 2551. actives 5.4% (n = 310,000). P51450. Drosophila S2 Gal4-RORgamma UAS-luciferase reporter, 20 h; also: potency is read from the fitted curve at half-maximal effect; % is scaled to controls: 0 for no effect and ±100 for the full control effect; nearly all actives have a fitted effect of over 60% in size
Target sequence (P51450 whole entry, looked up, the tested form may be a part): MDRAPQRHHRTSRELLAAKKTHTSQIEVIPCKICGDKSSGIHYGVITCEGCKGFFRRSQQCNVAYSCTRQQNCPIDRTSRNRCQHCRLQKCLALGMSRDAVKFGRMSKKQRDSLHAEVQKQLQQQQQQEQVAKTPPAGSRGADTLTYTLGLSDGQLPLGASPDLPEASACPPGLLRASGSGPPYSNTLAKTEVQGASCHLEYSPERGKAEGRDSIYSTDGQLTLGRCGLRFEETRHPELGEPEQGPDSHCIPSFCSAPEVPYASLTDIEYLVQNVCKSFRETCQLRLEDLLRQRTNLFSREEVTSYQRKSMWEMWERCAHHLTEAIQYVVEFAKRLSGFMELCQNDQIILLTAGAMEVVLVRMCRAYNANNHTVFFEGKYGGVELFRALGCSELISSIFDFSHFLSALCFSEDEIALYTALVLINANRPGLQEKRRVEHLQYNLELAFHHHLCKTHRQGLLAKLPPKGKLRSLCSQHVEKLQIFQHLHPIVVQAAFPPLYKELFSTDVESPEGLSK
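Read-out: Photinus luciferase luminescence; inhibitors lower reporter signal. Insect Schneider cells with Gal4-ROR gamma fusion under metallothionein promoter, UAS reporter; 700 uM final copper sulfate induction, 20 hr, ambient temperature.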
IL1B secr inh = blocks inflammasome-driven IL-1 beta release. THP-1 LPS/ATP IL-1B secretion, AlphaLISA, 16 h; stronger effect = lower value. activity change, % at 57.5 µM. actives 4.7% (n = 360,000); in the data active = activity change below about -50%; inconclusive = mostly about -30% to -49%; also: % is scaled to controls: 0 for no effect and ±100 for the full control effect
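Secreted IL-1B measured by AlphaLISA bead assay after 16 h compound exposure of THP-1 cells; compounds (final up to 57.5 uM) added 1 h before LPS (250 ng/mL) and ATP (1.25 mM) stimulation; lower signal means less secretion.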
SW480 rerep = inducers of DNA re-replication in SW480 colon cancer cells; SW480 DNA re-replication, Hoechst DNA content imaging, 48 h; Potency, µM (top dose mostly 46.1 µM), for inactives: top-dose re-replication activation, usual class: activators; actives 1.8% (n = 340,000); AID 624297; also: potency is read from the fitted curve at half-maximal effect; % of control where 0% means no effect; nearly all actives have a fitted effect of over 55% in size
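Hoechst fluorescence of nuclei (405 nm excitation, 500-530 nm emission) measured by plate-scanning imager after 48 hr compound exposure at 37 C; re-replication scored as increased number of nuclei with elevated intensity.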
Gal4-VP16 FLuc = inhibits Gal4-VP16 luciferase reporter, ROR gamma counter-screen; actives 3.5% (n = 310,000); Drosophila S2 Gal4-VP16 UAS-luciferase, luminescence, 20 h; Potency, µM (top dose mostly 53.6 µM), inactives show at the top dose activity, negative = inhibition, usual class: inhibitors;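 also: Gal4-VP16 expression switched on by copper sulfate through the metallothionein promoter; potency is read from the fitted curve at half-maximal effect; % is scaled to controls: 0 for no effect and ±100 for the full control effect; nearly all actives have a fitted effect of over 50% in size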
The depositor's hits bear a star; i = inactive; ? = inconclusive; / = no result shown; [ ] = dose if it differs, or a comment. Unless noted, calls follow the shape of the dose curve; as a rule, active = well fitted curve in the direction sought with a large enough effect; inconclusive = small, poorly fitted or top-dose-only effect, or another doubt; inactive = no such curve, though single readings can be large; an effect the other way counts as inactive or inconclusive.

SMILES	MCF10A rereplic	RORg inh	IL1B secr inh	SW480 rerep	Gal4-VP16 FLuc
OC1(c2ccc(Cl)c(Cl)c2)C[n+]2ccccc2N1Cc1ccccc1 (stereo not given)	16%	0%	-85*	?	-8%
CCOC(=O)/C=C/C(=O)OCC(=O)Nc1cccc(Br)c1	?	-6%	-62*	10%	-9%
CSCCC(NC(=O)c1ccccc1Br)C(=O)N1CCN(C/C=C/c2ccccc2)CC1 (stereo not given)	-3%	/	-12	?	/
O=C(Nc1ccc(Oc2ccccc2)nc1)C1CCCCN1Cc1ccco1 (stereo not given)	1.8µM*	44%	40	2.9µM*	4%
Cc1nn2c(-c3ccc(S(=O)(=O)N4CCN(CCO)CC4)o3)nnc2c2ccccc12	0%	-20%	0	18µM*	-9%
CC1C2CCC3C4CC=C5CC(N(C)C)CC[C@@]5(C)C4CC[C@@]32CN1C (stereo not given in full)	-2%	-2%	/	1%	-1%
Cc1cccnc1CN1CCN(Cc2nc(Cc3cccc(F)c3)no2)CC1	-2%	13µM*	21	-10%	-3%
COc1ccc(CC(N)c2csc(NC(=O)C(c3ccccc3)c3ccccc3)n2)cc1 (stereo not given)	/	/	-52*	/	/
CN1CCN(c2ccc(NC(=O)c3ccc(-c4cccc([N+](=O)[O-])c4)o3)cc2)CC1	-5%	-16%	-55*	?	5%
CCN1C(=O)c2ccc(C(=O)NCc3ccco3)cc2C1=O	-2%	-1%	11	0%	9%
CCCn1c(C(C)Nc2nc(-c3cccc(Br)c3)cs2)nc2ccccc21 (stereo not given)	16%	4.5µM*	15	-3%	?
COC(=O)C1=C(C)N(Cc2ccccc2)C(=O)N[C@H]1c1ccc(Br)cc1	?	17%	-54*	-8%	8%
Cc1onc(-c2ccccc2Cl)c1C(=O)Nc1cccc2cccnc12	8.2µM*	-28%[10 µM]	-20	13%	3%
COCCn1c(=O)c(-c2ccc(Cl)cc2)nc2cnc(Oc3ccc(OC)cc3)nc21	/	22%	/	/	9%
CCc1ccc2c(CN(C)Cc3ccccc3OC)cc(=O)oc2c1	?	3%	-1	6%	7%
O=C(N/N=C/c1ccccc1O)c1cccc2ccccc12	-9%	1µM*	98	?	0.89µM*
CN1CCN(c2ccc(-c3cccc4nccn34)cn2)CC1	/	/	-19	/	/
CC1(C)CC(=O)C2=C(C1)NC1=C(C(=O)c3ccccc31)C2c1cccnc1 (stereo not given)	0%	12%	9	-3%	3%
C=CC[C@](C)(O)c1ccccc1	/	-2%	/	/	3%
C[C@@H]1CC[C@@]2(O[C@@H](CCO)C[C@H](O)[C@H]2O)O1	5%	/	-11	-17%	/
CO/N=C(/C(=O)N[C@@H]1C(=O)N2C(C(=O)O)=C(C[n+]3ccc(N)n3CCO)CS[C@H]12)c1csc(N)n1	-4%	8%	/	-7%	-4%
FC(F)(F)c1cc(Sc2ccccc2)nc(-c2ccccn2)n1	0%	11µM*	5	?	?
Clc1cccc(CN2CCc3c([nH]c4ccccc34)C2)c1Cl	?	1%	-62*	?	-13%
O=C(NCc1ccncc1)c1cccc(S(=O)(=O)NCc2ccccc2)c1	-4%	17%	18	-9%	4%
CSc1ccc(CNC(=O)C2(C)CCCN(C(C)=O)C2)cc1 (stereo not given)	/	/	0	/	/
SMILES	MCF10A rereplic	RORg inh	IL1B secr inh	SW480 rerep	Gal4-VP16 FLuc
CC(CCc1ccccc1)NC(=O)COC(=O)c1ccc(NC(N)=O)cc1 (stereo not given)	-3%	-1%	28	-14%	-4%
O=C(NC1CCCCC1)C(c1cccs1)N(C(=O)c1ccccn1)c1ccccc1 (stereo not given)	-14%	29%	24	-15%	-11%
CN1C2Cc3c(n(C)c4ccccc34)C1CC=C2CO (stereo not given)	-12%	/	38	-3%	/
O=C(NC(=O)c1ccccc1)Nc1ccc(Cl)cn1	-3%	12%	9	-5%	0%
OC(CNc1ccnc2cc(Cl)ccc12)CNC1CCCCC1 (stereo not given)	?	/	-114*	23µM*	/
CCN1C(=O)[C@H]2[C@@H](c3ccc(C)cc3)N[C@]3(CCCN(Cc4ccc(F)cc4)C3=O)[C@H]2C1=O	/	/	3	/	/
CC1(C)CC(=O)C(C=Nc2cccnc2/N=C/C2=C(O)CC(C)(C)CC2=O)=C(O)C1	14%	10µM*	-10	17%	-13%
Oc1c(Cl)cc(CN2CCOCC2)c2cccnc12	12µM*	/	95	?	/
OC1OC[C@@H](O)[C@@H](O)[C@@H]1O (stereo not given in full)	/	22%	/	/	1%
Cc1cc(C)c(NC(=O)COC(=O)c2ccc([N+](=O)[O-])s2)c(C)c1	5%	7%	9	-63%	6%
CC(C)NC(=O)c1ccc(COc2cc(Cl)ccc2Cl)o1	15%	1%	-62*	-7%	3%
Cc1ccc(CN2CCCCC2C(=O)Nc2ccc(Oc3cccnc3)cc2)o1 (stereo not given)	15µM*	-9%	30	16µM*	11%
COc1ccc(C(CNC(=O)c2ccc(S(=O)(=O)N(C)C)cc2)N(C)C)cc1 (stereo not given)	-3%	-8%	-10	-15%	-5%
COC(=O)c1ccc(-c2nn(C)c(=O)c3ccccc23)cc1	-3%	35%	3	-5%	-2%
N=c1c(S(=O)(=O)c2ccc(Br)cc2)cc2c(=O)n3ccccc3nc2n1C1CCCC1	?	6%	8	-4%	-2%
COCc1ccc(C(=O)NCC2(N3CCCCC3)CCCCC2)cc1	14%	-5%	6	1%	-7%
CCS(=O)(=O)c1ncc(Cl)c(C(=O)Nc2ccc(S(=O)(=O)N3CCC(C)CC3)cc2)n1	1.8µM*	3.2µM*	-104*	?	4.5µM*
CC1=C(C(=O)OCc2ccccc2)C(c2ccc(C)cc2)NC(=O)N1 (stereo not given)	/	/	-11	/	/
c1ccc(CSC2=NNC(c3ccccn3)S2)cc1 (stereo not given)	?	-3%	85	?	3%
O=C(Nc1ccc(S(=O)(=O)Nc2ccccc2F)cc1)N1CCCCC1	-1%	?	i	?	3%
CCc1nc2c(OCc3cc(Cl)cc(Cl)c3)cccn2c1N(C=O)Cc1ccc(OC)cc1	/	/	-79*	/	/
O=C1CCCC/C1=N\Nc1ccc(C2CCCCC2)cc1	/	-14%	/	/	-11%
Cc1ccc(S(=O)(=O)N(CC(=O)NCCSc2ccccn2)c2ccc(C)c(C)c2)cc1	27%	?	-53*	2%	-8%
C#CCOCCOCCOCCNc1nc(N2CCN(C(=O)CCCCCCCCCCNC(=O)[C@H](CCCCN)n3cc(C)nn3)CC2)nc(N2CCN(C(=O)CCCCCCCCCCNC(=O)[C@H](CCCN=C(N)N)n3cc(C[C@@H](C)CC)nn3)CC2)n1	?	/	-102*	-13%[9.22 µM]	/
CCc1nc2ccc(C(=O)N(CC)CCN(C)C)cn2c1N(C)C(=O)C1CCCCC1	/	/	9	/	/

Screens from PubChem BioAssay.
